{"source": "PubChem BioAssay (NCATS)", "note": "Results filed as inconclusive are left out. Where a call stands in place of a potency, no number is given. Calls of active or inactive are those of the source. The call rests on the fitted dose curve; in most records, active means well fitted cell-killing curve with a large enough effect; inconclusive means small, poorly fitted or top-dose-only effect; inactive means flat fitted curve, though single readings scatter. Potency means the concentration at half of the fitted maximal effect."}
{"assay": "Cell Viability - LYMP2-012 (AID 982);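 further: cells exposed to compound for one day before reading; nearly all actives have a fitted effect of over 55% in size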", "conditions": "LYMP2-012 lymphoblastoid cell viability qHTS; series mostly up to 92.2 µM", "description": "NIH Chemical Genomics Center [NCGC]\nNIH Molecular Libraries Screening Centers Network [MLSCN]\nNational Institutes of Environmental Health Sciences [NIEHS]\nNational Toxicology Program [NTP]\nWe have developed a 1536-well cell-based assay for quantitative high throughput screening (qHTS) against a number of cell lines to determine in vitro cytotoxicity of small molecules. This particular assay uses a human lymphoblastoid cell line (LYMP2-012) purchased from Coriell Institute for Medical Research.\nNCGC Assay Protocol Summary:\nThe CellTiter-Glo luminescent cell viability assay (Promega) is a homogeneous method to measure the number of viable cells in culture. The end point readout of this assay is based on quantitation of intracellular ATP, an indicator of metabolic activity, using the luciferase reaction. Luciferase catalyzes the oxidation of beetle Luciferin to oxyluciferin and light in the presence of ATP. The luminescent signal is proportional to amount of ATP present.\nUsing the CellTiter-Glo luminescent cell viability assay, the amount of cellular ATP was measured in the lymphoblastoid cell line with complete culture medium following compound treatment for 24 hours. The assay was performed in opaque white Kalypsys 1536-well plates. In the screen, tetraoctylammonium bromide was used as positive control. Library compounds were measured for their ability to cause acute toxicity in the cell line, as reflected by a decrease in intracellular ATP levels, in a concentration-dependent manner. […] AC50 values were determined from concentration-response data modeled with the standard Hill equation.\nqHTS protocol for CellTiter Glo lymphoblastoid cellular assay\n[Step] [Parameter] [Value] [Description]\n1. Reagent; 5 uL; 2500 lymphoblastoid cells/well\n2. Time; 5 hr; 37 C incubation\n4. Controls; 23 nL; Tetraoctylammonium bromide 6.4pM to 92 uM\n5. Time; 24 hr; 37 C incubation\n6. Reagent; 5 uL; CellTiter Glo reagent\n7. Time; 30 min; Room Temperature\n8. Detection; Luminescence; Viewlux plate reader\nKeywords: cell viability, cytotoxicity, lymphoblastoid cell line, luminescence, NTPHTS, NTPHTS_NCGC, NIEHS, DSSTox, MLSMR, MLSCN, NIH Roadmap, qHTS, NCGC"}
{"smiles": "OCCBr", "Potency": "inactive"}
{"smiles": "Nc1ccc(Cl)c(Cl)c1", "Potency": "inactive"}
{"smiles": "Cc1cccc(C)c1N", "Potency": "inactive"}
{"smiles": "CC(Cl)(Cl)Cl", "Potency": "inactive"}
{"smiles": "Clc1cc(Cl)c(Cl)c(Cl)c1", "Potency": "inactive"}
{"smiles": "CCOC(=O)CBr", "Potency": "inactive"}
{"smiles": "C=COC(C)=O", "Potency": "inactive"}
{"smiles": "Cc1cc(N=Nc2ccccc2C)ccc1N", "Potency": "inactive"}
{"smiles": "C=CC#N", "Potency": "inactive"}
{"smiles": "CCOS(C)(=O)=O", "Potency": "inactive"}
{"smiles": "CN(C)C(=O)Cl", "Potency": "inactive"}
{"smiles": "CCOP(=S)(OCC)Oc1nc(Cl)c(Cl)cc1Cl", "Potency": "inactive"}
{"smiles": "CC(C#N)CCC#N", "note": "(stereo not given)", "Potency": "inactive"}
{"smiles": "C=CC=O", "Potency": "inactive"}
{"smiles": "CC(C)Br", "Potency": "inactive"}
{"smiles": "CCCC[N+](=O)[O-]", "Potency": "inactive"}
{"smiles": "ClCC(Cl)Cl", "Potency": "inactive"}
{"smiles": "Cc1ccc2c(c1N)C(=O)c1ccccc1C2=O", "Potency": "inactive"}
{"smiles": "CCN(CC)CCO", "Potency": "inactive"}
{"smiles": "c1ccc(C2CO2)cc1", "note": "(stereo not given)", "Potency": "inactive"}
{"smiles": "C=CC(=O)OC", "Potency": "inactive"}
{"smiles": "ClCC(Br)CBr", "note": "(stereo not given)", "Potency": "inactive"}
{"smiles": "Nc1c(Br)cc([N+](=O)[O-])cc1[N+](=O)[O-]", "Potency": "inactive"}
{"smiles": "ClC(Cl)(Cl)C(Cl)(Cl)Cl", "Potency": "inactive"}
{"smiles": "Nc1ncc([N+](=O)[O-])s1", "Potency": "inactive"}
{"smiles": "O=[N+]([O-])c1ccc(Cl)cc1", "Potency": "inactive"}
{"smiles": "Clc1cccc(Cl)c1Cl", "Potency": "inactive"}
{"smiles": "CCOP(=O)(OCC)OCC", "Potency": "inactive"}
{"smiles": "O=[N+]([O-])c1cccc2c([N+](=O)[O-])cccc12", "Potency": "inactive"}
{"smiles": "c1ccc2c(c1)CCNC2", "Potency": "inactive"}
{"smiles": "O=C(Cc1ccccc1)OCc1ccccc1", "Potency": "inactive"}
{"smiles": "Cc1cc(Cl)ccc1O", "Potency": "inactive"}
{"smiles": "Nc1cc(Cl)ccc1Cl", "Potency": "inactive"}
{"smiles": "BrCC(Br)(Br)Br", "Potency": "12.6 µM (active)"}
{"smiles": "BrCC(Br)C1CCC(Br)C(Br)C1", "note": "(stereo not given)", "Potency": "inactive"}
{"smiles": "CN1CSC(=S)N(C)C1", "Potency": "25.1 µM (active)"}
{"smiles": "c1ccc(N=NNc2ccccc2)cc1", "Potency": "inactive"}
{"smiles": "O=[N+]([O-])c1ccccc1O", "Potency": "inactive"}
{"smiles": "Oc1c(Cl)c(Cl)cc(Cl)c1Cl", "Potency": "inactive"}
{"smiles": "CCCCCc1cc(O)cc(O)c1", "Potency": "inactive"}
